Activity calls are given as the source filed them. The calls were made as follows: active = hit-call score of the fitted dose curve at least 0.9, where 1 is the maximum; inactive = score below 0.9.
Legend:
[1] = ATG_CRE_CIS: Attagene CIS-FACTORIAL HepG2 Assay for human cAMP Responsive Element (CRE) binding protein 3 (AID 2282926); details: HepG2 CRE cis-reporter, Attagene multiplexed mRNA; actives raise or lower the signal
Procedure, shortened: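 Capillary electrophoresis of 6-FAM-labelled, HpaI-digested PCR products quantified reporter transcripts. These came from HepG2 transiently transfected with cis-element reporters and exposed to test chemicals for 24 hours, with DMSO defining baseline activity.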

[2] = target: CCAAT/enhancer-binding protein beta (Homo sapiens) (UniProt P17676); assay: ATG_C_EBP_CIS: Attagene CIS-FACTORIAL HepG2 Assay for human CCAAT/Enhancer Binding Protein (C/EBP) beta (AID 2282927); details: HepG2 Attagene cis-factorial transcription factor reporter; actives raise or lower the signal
Sequence of CCAAT/enhancer-binding protein beta (Homo sapiens) (P17676 whole entry, looked up): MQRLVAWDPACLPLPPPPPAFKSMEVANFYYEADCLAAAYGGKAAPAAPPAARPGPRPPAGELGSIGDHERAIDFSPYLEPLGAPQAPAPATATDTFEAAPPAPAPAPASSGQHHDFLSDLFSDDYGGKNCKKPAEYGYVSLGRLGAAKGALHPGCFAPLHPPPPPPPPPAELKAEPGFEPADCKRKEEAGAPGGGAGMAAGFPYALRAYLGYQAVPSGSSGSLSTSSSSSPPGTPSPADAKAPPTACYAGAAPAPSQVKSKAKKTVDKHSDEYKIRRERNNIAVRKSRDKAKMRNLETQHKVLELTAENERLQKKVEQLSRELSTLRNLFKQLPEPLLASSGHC
Procedure, shortened: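 Endogenous transcription factor activity in human liver HepG2 cells is inferred from induction of a CEBPB-linked reporter mRNA. Exposure lasts 24 h; activity is fitted in both directions relative to DMSO.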

[3] = ATG_CMV_CIS: Attagene CIS-FACTORIAL HepG2 Assay for human CMV (Internal Marker) (AID 2282928); details: HepG2 CMV promoter reporter, transcription factor profiling; actives raise or lower the signal;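 also: endpoint acts as a background internal control marker rather than a target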
Procedure, shortened: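 Reporter transcripts from transfected HepG2 cells are isolated after 24 h of chemical dosing, reverse-transcribed and amplified. Fragments labeled with 6-FAM are cut with HpaI and quantified by capillary electrophoresis; DMSO defines baseline.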

[4] = ATG_DR4_LXR_CIS: Attagene CIS-FACTORIAL HepG2 Assay for human Liver X Receptor (LXR), DR4 submotif (AID 2282929); details: HepG2 Attagene DR4 cis-reporter, mRNA transcription; actives raise or lower the signal
Procedure, shortened: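 Fluorescence intensity of labelled reporter cDNA fragments, separated by capillary electrophoresis, gives the signal. HepG2 cells bearing cis-regulated reporter constructs were treated 24 h; activity fitted bidirectionally relative to DMSO negative control.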

[5] = target: Aryl hydrocarbon receptor (Homo sapiens) (UniProt P35869); assay: ATG_Ahr_CIS: Attagene CIS-FACTORIAL HepG2 Assay for human Aryl Hydrocarbon Receptor (Ahr) (AID 2282930); details: HepG2 AhR cis-factorial reporter transcription; actives raise or lower the signal
Sequence of Aryl hydrocarbon receptor (Homo sapiens) (P35869 whole entry, looked up): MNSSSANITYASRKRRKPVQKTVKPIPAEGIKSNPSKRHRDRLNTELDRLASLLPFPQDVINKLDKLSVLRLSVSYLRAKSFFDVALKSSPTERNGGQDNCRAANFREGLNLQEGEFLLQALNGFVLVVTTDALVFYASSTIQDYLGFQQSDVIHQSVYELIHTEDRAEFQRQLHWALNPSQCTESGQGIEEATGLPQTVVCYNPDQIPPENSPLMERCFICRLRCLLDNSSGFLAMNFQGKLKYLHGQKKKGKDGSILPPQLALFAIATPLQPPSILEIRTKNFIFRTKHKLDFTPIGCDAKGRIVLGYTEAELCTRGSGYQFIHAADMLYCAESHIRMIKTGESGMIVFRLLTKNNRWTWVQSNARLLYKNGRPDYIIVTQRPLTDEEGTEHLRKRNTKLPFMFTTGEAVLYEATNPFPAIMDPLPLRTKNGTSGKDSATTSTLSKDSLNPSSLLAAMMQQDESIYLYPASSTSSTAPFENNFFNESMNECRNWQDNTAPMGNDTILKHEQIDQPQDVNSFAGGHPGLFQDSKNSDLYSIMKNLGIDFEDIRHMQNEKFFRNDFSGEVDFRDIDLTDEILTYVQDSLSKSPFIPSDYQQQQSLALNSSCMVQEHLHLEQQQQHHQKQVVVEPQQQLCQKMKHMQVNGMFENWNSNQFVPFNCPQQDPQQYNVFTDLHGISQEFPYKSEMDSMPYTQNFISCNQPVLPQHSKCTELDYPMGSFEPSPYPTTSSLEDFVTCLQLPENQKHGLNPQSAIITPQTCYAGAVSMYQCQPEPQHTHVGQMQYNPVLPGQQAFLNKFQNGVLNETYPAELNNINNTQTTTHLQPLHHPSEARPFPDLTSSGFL
Procedure, shortened: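 Transient MRTU transfection of HepG2 → 24 h compound exposure → total RNA, oligo(dT) RT → PCR, 6-FAM extension, HpaI cut → CE fluorescence. DMSO = baseline; bidirectional curve fit.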

[6] = ATG_AP_1_CIS: Attagene CIS-FACTORIAL HepG2 Assay for human Activator Protein 1 (AP-1) (AID 2282931); details: HepG2 Attagene cis-factorial AP-1 reporter mRNA; actives raise or lower the signal
Procedure, shortened: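 Multiplexed HepG2 reporter assay, 24 h dosing. mRNA induction detected by RT-PCR plus capillary electrophoresis. Activity fitted in both directions against DMSO.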

[7] = ATG_AP_2_CIS: Attagene CIS-FACTORIAL HepG2 Assay for human Activator Protein 2 (AP-2) (AID 2282932); details: HepG2 AP-2 cis-reporter, Attagene transcription factor profiling; actives raise or lower the signal
Procedure, shortened: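 Transiently transfected HepG2 cells are exposed to chemical for 24 h. Reporter transcripts are then measured as fluorescence following RT-PCR and capillary separation, and gain- or loss-of-signal is fitted relative to DMSO.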

[8] = ATG_BRE_CIS: Attagene CIS-FACTORIAL HepG2 Assay for human Bone Morphogenetic Protein (BMP) Response Element (BRE) (AID 2282933); details: HepG2 BMP response element reporter, Attagene transcription factor profiling; actives raise or lower the signal
Procedure, shortened: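 HepG2 cells transiently transfected with CIS reporter units (endogenous TF activity, BMP response element), dosed 24 h. Reporter mRNA quantified by RT-PCR, fluorescent labelling and capillary electrophoresis; bidirectional fit vs DMSO baseline.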

[9] = target: Retinoic acid receptor alpha (Homo sapiens) (UniProt P10276); assay: ATG_DR5_RAR_CIS: Attagene CIS-FACTORIAL HepG2 Assay for human Retinoic Acid Receptor Alpha (RARE), DR5 submotif (AID 2282934); details: HepG2 Attagene cis-factorial RARE DR5 reporter, mRNA; actives raise or lower the signal
Sequence of Retinoic acid receptor alpha (Homo sapiens) (P10276 whole entry, looked up): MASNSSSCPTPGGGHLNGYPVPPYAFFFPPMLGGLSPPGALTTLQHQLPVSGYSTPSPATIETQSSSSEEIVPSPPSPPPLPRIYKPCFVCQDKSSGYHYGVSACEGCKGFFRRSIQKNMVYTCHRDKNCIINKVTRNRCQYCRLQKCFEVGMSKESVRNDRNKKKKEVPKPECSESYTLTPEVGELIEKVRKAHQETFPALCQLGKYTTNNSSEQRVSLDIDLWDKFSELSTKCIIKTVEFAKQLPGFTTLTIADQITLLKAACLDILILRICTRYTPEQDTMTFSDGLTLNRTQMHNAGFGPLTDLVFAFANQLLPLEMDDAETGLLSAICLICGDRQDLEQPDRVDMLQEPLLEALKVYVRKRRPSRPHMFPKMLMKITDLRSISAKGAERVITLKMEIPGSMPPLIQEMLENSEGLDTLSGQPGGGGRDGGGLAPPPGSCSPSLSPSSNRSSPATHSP
Procedure, shortened: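 Transient MRTU transfection of HepG2; 24 h compound treatment; TriZol RNA, oligo(dT) RT, PCR, FAM labelling, capillary electrophoresis. Bidirectional fit vs DMSO. Endogenous TF activity at DR5 RARE.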

[10] = target: Transcription factor E2F1 (Homo sapiens) (UniProt Q01094); assay: ATG_E2F_CIS: Attagene CIS-FACTORIAL HepG2 Assay for human E2F Transcription Factor 1 (AID 2282935); details: HepG2 Attagene cis-reporter, E2F reporter RNA transcripts; actives raise or lower the signal
Sequence of Transcription factor E2F1 (Homo sapiens) (Q01094 whole entry, looked up): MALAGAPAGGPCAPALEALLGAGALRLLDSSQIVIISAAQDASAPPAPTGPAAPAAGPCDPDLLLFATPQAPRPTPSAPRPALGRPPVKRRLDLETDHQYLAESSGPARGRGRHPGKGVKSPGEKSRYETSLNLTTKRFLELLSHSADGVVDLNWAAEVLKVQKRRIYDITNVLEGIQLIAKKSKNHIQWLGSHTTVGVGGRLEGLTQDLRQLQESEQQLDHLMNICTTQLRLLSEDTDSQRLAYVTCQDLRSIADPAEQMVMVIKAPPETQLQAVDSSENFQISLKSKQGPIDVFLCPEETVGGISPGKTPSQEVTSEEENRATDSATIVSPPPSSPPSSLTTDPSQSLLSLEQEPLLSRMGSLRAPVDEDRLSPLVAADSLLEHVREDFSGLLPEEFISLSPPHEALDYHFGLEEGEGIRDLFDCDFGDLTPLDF
Procedure, shortened: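 Fluorescent RT-PCR products, digested with HpaI for 2 h at 37 C, are separated by capillary electrophoresis. Source RNA comes from transfected HepG2 cultures treated for 24 h.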

[11] = ATG_E_Box_CIS: Attagene CIS-FACTORIAL HepG2 Assay for human Enhancer Box (E-box) (AID 2282936); details: HepG2 E-box cis-reporter transcription, actives raise or lower the signal
Procedure, shortened: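 Fluorescent reporter fragments separated by capillary electrophoresis gave the signal; mRNA came from HepG2 cells transfected with cis-element reporters and treated 24 h. Curves fitted bidirectionally relative to DMSO controls.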

[12] = ATG_EGR_CIS: Attagene CIS-FACTORIAL HepG2 Assay for human Early Growth Response 1 (EGR1) (AID 2282938); details: HepG2 Attagene CIS-FACTORIAL EGR reporter mRNA; actives raise or lower the signal
Procedure, shortened: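 Activity is taken as induction or loss of reporter mRNA versus DMSO, fitted bidirectionally. Transcripts from cis-regulated reporter units in transiently transfected HepG2 were measured after 24 h by RT-PCR with capillary electrophoresis.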

[13] = ATG_M_61_CIS: Attagene CIS-FACTORIAL HepG2 Assay for M61 Transcription Factor (Internal Marker) (AID 2282937); details: HepG2 Attagene CIS-FACTORIAL M61 internal marker reporter; actives raise or lower the signal
Procedure, shortened: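 Endogenous transcription factor activity in HepG2 is read through transiently transfected cis-element reporter units. After 24 h dosing, RNA undergoes reverse transcription, PCR and primer extension with 6-FAM before capillary electrophoresis; DMSO-referenced bidirectional fit.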

Measured: AC50

CN(C)CCN(C)C
not listed: [13]
inactive: all other assays above

CC(C)(C1CCC(O)CC1)C1CCC(O)CC1 (configuration not stated)
not listed: [11]
inactive: all other assays above

CC(C)(C#N)N=NC(C)(C)C#N
not listed: [11]
inactive: all other assays above

CCCCCCCCCCCCCCC(Br)C(=O)O (configuration not stated)
inactive: [1] | [3] | [5] | [8] | [11]
active: [2] 179 µM | [4] 27.4 µM | [6] 173 µM | [7] 100 µM | [10] 108 µM | [13] 183 µM | [12] 146 µM

c1csc(-c2ccc(-c3cccs3)s2)c1
active: [4] 2.08 µM | [5] 0.739 µM | [6] 8.14 µM | [12] 3.02 µM
not listed: [9]
inactive: all other assays above

O=NN1CCOCC1
not listed: [11]
inactive: all other assays above

CC(O)(CS(=O)(=O)c1ccc(F)cc1)C(=O)Nc1ccc(C#N)c(C(F)(F)F)c1 (configuration not stated)
active: [8] 98.5 µM
not listed: [9] | [12]
inactive: all other assays above

BrCc1ccc(Br)cc1
active: [5] 60.9 µM
not listed: [9]
inactive: all other assays above

O=C(CBr)c1ccc(O)cc1
not listed: [9] | [12] | [13]
inactive: all other assays above

CCN(CC)C(=O)C(Cl)=C(C)OP(=O)(OC)OC
not listed: [11] | [13]
inactive: all other assays above

CCOP(=O)(OCC)SCCSCC
not listed: [13]
inactive: all other assays above

COc1ccc([N+](=O)[O-])cc1O
not listed: [8]
inactive: all other assays above

O=c1nc(O)n(Cl)c(=O)n1Cl
not listed: [9] | [13]
inactive: all other assays above

CC(C)C(C)(N)C#N (configuration not stated)
not listed: [8] | [9]
inactive: all other assays above

Source: PubChem BioAssay (EPA / NIEHS)
